From PubChem BioAssay
A selection: hits, their analogues and other compounds. The true share with any hit is near 1.5%.
FAK blocker = blocks human focal adhesion kinase activity; Q05397; inhibition, %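 (tested at 7 µM)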; hit rate 0.84% among 97,000; biochemical FAK kinase activity assay
Phagocytosis inh = inhibitors of macrophage phagocytosis | J774A.1 macrophage IgG-bead phagocytosis, imaging | hit rate 0.07% among 110,000 | inhibition, % at 5 µM;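 active = inhibition above the mean of the plate negative controls plus 5 SD, cut at about 13% in these data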;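 note: phagocytic index as fraction of beads internalized from green versus red external bead signal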
Mac1 fbg inh = CD11b/CD18-fibrinogen binding inhibition; inhibition, % at 10 µM; hit rate 0.54% among 93,000; K562 CD11b/CD18 adhesion to fibrinogen, ATPlite luminescence; Mn2+ added to activate the integrin; P05107+P11215;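 active = primary inhibition of 50% or more at 10 µM, then 40% or more on retest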
Target sequence (P05107 whole entry, looked up, other chains not shown): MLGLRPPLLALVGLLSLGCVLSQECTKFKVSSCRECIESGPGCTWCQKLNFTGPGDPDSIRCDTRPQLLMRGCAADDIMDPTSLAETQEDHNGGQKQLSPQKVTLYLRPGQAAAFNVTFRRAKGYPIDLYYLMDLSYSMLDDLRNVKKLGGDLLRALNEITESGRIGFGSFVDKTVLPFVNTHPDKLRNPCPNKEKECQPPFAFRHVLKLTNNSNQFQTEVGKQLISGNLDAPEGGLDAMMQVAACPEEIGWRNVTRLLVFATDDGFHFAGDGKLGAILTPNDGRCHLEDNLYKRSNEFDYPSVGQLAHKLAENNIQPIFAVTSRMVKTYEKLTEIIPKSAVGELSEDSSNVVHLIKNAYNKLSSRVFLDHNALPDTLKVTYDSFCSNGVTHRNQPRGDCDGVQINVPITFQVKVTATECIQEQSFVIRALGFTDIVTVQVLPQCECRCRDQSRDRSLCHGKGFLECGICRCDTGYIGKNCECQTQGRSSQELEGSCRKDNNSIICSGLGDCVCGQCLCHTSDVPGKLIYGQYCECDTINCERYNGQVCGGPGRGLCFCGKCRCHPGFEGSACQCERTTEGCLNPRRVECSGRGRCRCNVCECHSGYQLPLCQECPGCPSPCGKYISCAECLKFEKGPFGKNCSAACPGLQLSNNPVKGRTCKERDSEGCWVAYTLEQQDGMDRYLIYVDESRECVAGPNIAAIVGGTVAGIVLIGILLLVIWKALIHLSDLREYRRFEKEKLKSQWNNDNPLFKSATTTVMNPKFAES
Mac1 fbg enh = enhancers of human CD11b/CD18 binding to fibrinogen | P05107+P11215 | K562 CD11b/CD18 adhesion to fibrinogen, ATPlite luminescence | activation, % at 10 µM | hit rate 0.07% among 93,000 | AID 1499;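 active = 10 µM primary screen giving 50% or more activity, confirmed by 40% or more on retest at that dose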
MRP1 act = MRP-1 activation; viability increase, % at 10 µM; H69AR cells + doxorubicin, viability rescue, CellTiter-Glo; hit rate 0.61% among 140,000;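 active = viability gain under doxorubicin at or above a set limit, the compound median plus 3 SD, cut at about 4.7% in these data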;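 note: MRP-1 overexpressing cells given doxorubicin 25 µM after compound pretreatment; 18-22 h compound pretreatment then 72 h with doxorubicin before readout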
MRP reversal = MRP-mediated drug resistance reversal. H69AR cells + 2 uM doxorubicin, CellTiter-Glo, 72 h. differential viability (reversal), % at 10 µM. hit rate 0.04% among 85,000;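 active = viability drop by adding the cancer drug above about 55%, with treated viability meeting a 40% cutoff, limit read from the data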;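 note: larger differential means the compound sensitizes cells more to doxorubicin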
FAK inh conf = FAK (human) inhibition confirmed; shares compounds with FAK blocker; FAK kinase biochemical inhibition assay; inhibition, % at 7 µM; hit rate 28% among 750
Hits are given with their value. Cut-off read from the data, not from the text of the source, unless noted: active = inhibition above about 19%; inactive = the rest.

CCNC(=S)NNC(=O)c1cc(-c2cccc(OCC)c2)nc2ccccc12 was read as FAK blocker inactive, Phagocytosis inh inactive, Mac1 fbg inh inactive, Mac1 fbg enh inactive and MRP1 act inactive.
Cc1ccc(CNc2ccc(O)cc2)cc1 was read as FAK blocker 51.9, Phagocytosis inh inactive, Mac1 fbg inh inactive, Mac1 fbg enh inactive, MRP1 act inactive, MRP reversal inactive and FAK inh conf inactive.
O=c1c(O)c(-c2ccc3c(c2)OCO3)oc2ccccc12 was read as FAK blocker 20, Phagocytosis inh inactive, Mac1 fbg inh inactive, Mac1 fbg enh inactive, MRP1 act inactive and FAK inh conf inactive.
For CCCC/C(C)=N/NC(=O)C(=O)NCCc1ccccc1 the results were FAK blocker inactive, Phagocytosis inh inactive, Mac1 fbg inh inactive, Mac1 fbg enh inactive and MRP1 act inactive.
Cc1c(-c2ccc(Cl)cc2)oc(=O)c2c(N)n(-c3ccccc3)nc12 was read as FAK blocker 24.1, Phagocytosis inh inactive, Mac1 fbg inh inactive, Mac1 fbg enh inactive, MRP1 act inactive and FAK inh conf inactive.
For O=C(c1ccc(NS(=O)(=O)c2cccs2)cc1)N1CCCCC1 the results were FAK blocker 25, MRP1 act inactive, MRP reversal inactive and FAK inh conf inactive.
Screening COc1ccccc1N1CCN(C(c2ccccc2)c2nnnn2CCc2ccccc2)CC1 (centres undefined) returned FAK blocker inactive, MRP1 act inactive and MRP reversal inactive.
Cc1cc([N+](=O)[O-])c2[nH]c(C(=O)N/N=C/c3ccccc3C(=O)O)c(-c3ccccc3)c2c1 was read as FAK blocker 29.3, MRP1 act inactive and FAK inh conf inactive.
For Clc1ccc(CN2CCN(c3ncnc4scc(-c5cccs5)c34)CC2)cc1 the results were FAK blocker inactive, Phagocytosis inh inactive, Mac1 fbg inh inactive, Mac1 fbg enh inactive, MRP1 act inactive and MRP reversal inactive.
For COc1ccc2nc(/N=C(\N)NC(=O)N3c4ccccc4Sc4ccccc43)nc(C)c2c1 the results were MRP1 act inactive.
`CCOC(=O)c1oc2ccccc2c1NC(=O)c1cccc(OC)c1OC` gave FAK blocker inactive, Phagocytosis inh inactive, Mac1 fbg inh inactive, Mac1 fbg enh inactive, MRP1 act inactive and MRP reversal inactive.
O=C(CSc1ncn[nH]1)Nc1ccccc1-c1ccccc1 was read as FAK blocker inactive, Phagocytosis inh inactive, Mac1 fbg inh inactive, Mac1 fbg enh inactive, MRP1 act inactive and MRP reversal inactive.
COC(=O)c1ccc(COc2ccc(/C=C(\C#N)c3nc4ccccc4[nH]3)cc2OC)o1 was read as FAK blocker 56, MRP1 act inactive and FAK inh conf 23.
For CC(C)(C)C(=O)c1sc(Nc2ccccc2)nc1N the results were FAK blocker 32.4, Phagocytosis inh inactive, Mac1 fbg inh inactive, Mac1 fbg enh inactive, MRP1 act inactive, MRP reversal inactive and FAK inh conf inactive.
`O=c1[nH]ncc2c3ccccc3n(Cc3ccccc3)c12` gave FAK blocker 20, MRP1 act inactive and FAK inh conf inactive.
O=C(COc1ccc(/C=N/NC(=O)c2cc3ccccc3o2)cc1Br)Nc1ccccc1 was read as FAK blocker 26, MRP1 act inactive and FAK inh conf 36.
`Nc1ccc(-n2cnc3cc([N+](=O)[O-])ccc32)cc1` gave FAK blocker 26, Phagocytosis inh inactive, Mac1 fbg inh inactive, Mac1 fbg enh inactive, MRP1 act inactive and FAK inh conf inactive.
For CCCCCCCC(=O)Nc1ccc(C(=O)N/N=C/c2cccc([N+](=O)[O-])c2)cc1 the results were FAK blocker 33.6, Phagocytosis inh inactive, Mac1 fbg inh inactive, Mac1 fbg enh inactive, MRP1 act inactive and FAK inh conf inactive.
Screening COc1ccc(CCn2c(=S)[nH]c3cc(C(=O)NCc4ccco4)ccc3c2=O)cc1OC returned FAK blocker 35, Phagocytosis inh inactive, Mac1 fbg inh inactive, Mac1 fbg enh inactive, MRP1 act inactive, MRP reversal inactive and FAK inh conf inactive.
For COC(=O)/C(=C/Nc1ccc(O)cc1)[N+](=O)[O-] the results were FAK blocker 38, Phagocytosis inh inactive, Mac1 fbg inh inactive, Mac1 fbg enh inactive, MRP1 act 5.2, MRP reversal inactive and FAK inh conf inactive.
